Test results published in PubChem BioAssay (NCATS).
Inconclusive results are not listed. Active and inactive are the calls of the source. Unless noted, calls come from the whole dose curve; as a rule, active = well fitted cell-killing curve with a large enough effect; inconclusive = small, poorly fitted or top-dose-only effect, or effect the other way; inactive = flat fitted curve, though single readings scatter.

What was measured:
[1] = tested on: C33A; test: Primary qHTS to identify gynecologic anti-cancer compounds using libraries of approved drugs and bioactive compounds (AID 1345084); conditions: Gynecologic cancer cell panel viability, ATPlite luminescence, 48 h; series mostly up to 57.5 µM; note: % is set by controls: 0 for no effect and ±100 for the full control effect; nearly all actives have a fitted effect of over 55% in size
Outline: (§1)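 Luminescence from the ATPlite ATP-monitoring reagent indicates viable cell number; lower signal means cytotoxicity. Cells received compound 16 h after seeding and were exposed for 48 h across five concentrations.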

[2] = tested on: CAOV3; test: as above; conditions: Gynecologic cancer cell panel viability, ATPlite luminescence, 48 h; series mostly up to 57.5 µM
Outline: as §1

[3] = tested on: CASKI; test: as above; conditions: Gynecologic cancer cell panel viability, ATPlite luminescence, 48 h; series mostly up to 57.5 µM
Outline: as §1

[4] = tested on: Es-2; test: as above; conditions: Gynecologic cancer cell panel viability, ATPlite luminescence, 48 h; series mostly up to 57.5 µM
Outline: as §1

[5] = tested on: HeLa; test: as above; conditions: Gynecologic cancer cell panel viability, ATPlite luminescence, 48 h; series mostly up to 57.5 µM
Outline: as §1

[6] = tested on: Hek293T; test: as above; conditions: Gynecologic cancer cell panel viability, ATPlite luminescence, 48 h, control line for the selectivity index; series mostly up to 57.5 µM
Outline: as §1

[7] = tested on: JEG-3; test: as above; conditions: Gynecologic cancer cell panel viability, ATPlite luminescence, 48 h; series mostly up to 57.5 µM
Outline: as §1

[8] = tested on: OV90; test: as above; conditions: Gynecologic cancer cell panel viability, ATPlite luminescence, 48 h; series mostly up to 57.5 µM
Outline: as §1

[9] = tested on: PA-1; test: as above; conditions: Gynecologic cancer cell panel viability, ATPlite luminescence, 48 h; series mostly up to 57.5 µM
Outline: as §1

[10] = tested on: SKOV3; test: as above; conditions: Gynecologic cancer cell panel viability, ATPlite luminescence, 48 h; series mostly up to 57.5 µM
Outline: as §1

[11] = tested on: Tov-21-G; test: as above; conditions: Gynecologic cancer cell panel viability, ATPlite luminescence, 48 h; series mostly up to 57.5 µM
Outline: as §1

[12] = tested on: Tov112D; test: as above; conditions: Gynecologic cancer cell panel viability, ATPlite luminescence, 48 h; series mostly up to 57.5 µM
Outline: as §1

[13] = target: Nuclear receptor subfamily 1 group I member 2 (Rattus norvegicus) (UniProt Q9R1A7); test: qHTS assay for small molecule activators of the rat pregnane X receptor (rPXR) signaling pathway (AID 651751; call rule not given here; note: 0% is about no effect); conditions: rPXR reporter cells, luciferase (One-Glo), 24 h
[14] = qHTS assay for small molecule activators of the human pregnane X receptor (PXR) signaling pathway (AID 720659; call rule not given here; note: 0% is about no effect)

Nuclear receptor subfamily 1 group I member 2 (Rattus norvegicus), sequence (Q9R1A7 whole entry, looked up): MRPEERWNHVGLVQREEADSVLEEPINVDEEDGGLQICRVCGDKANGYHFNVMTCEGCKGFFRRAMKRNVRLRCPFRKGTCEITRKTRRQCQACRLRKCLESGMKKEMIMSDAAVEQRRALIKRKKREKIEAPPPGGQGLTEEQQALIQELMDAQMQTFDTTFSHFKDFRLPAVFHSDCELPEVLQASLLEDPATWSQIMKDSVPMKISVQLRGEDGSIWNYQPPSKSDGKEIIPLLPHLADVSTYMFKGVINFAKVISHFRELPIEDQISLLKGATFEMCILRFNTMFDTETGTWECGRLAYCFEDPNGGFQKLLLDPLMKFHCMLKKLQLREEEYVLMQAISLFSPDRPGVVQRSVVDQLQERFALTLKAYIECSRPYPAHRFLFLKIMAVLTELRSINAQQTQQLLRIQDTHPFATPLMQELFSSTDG

Cc1nc2ccc(Oc3ccc(F)cc3)cc2c(=O)n1C[C@H]1CCCN(C(C)C)C1
inactive: Potency [1] | Potency [2] | Potency [3] | Potency [4] | Potency [5] | Potency [6] | Potency [7] | Potency [8] | Potency [9] | Potency [10] | Potency [11] | Potency [12]

CC(=O)O[C@@H]1CC(C)=C2[C@H]1[C@H](C)CC[C@H]2/C=C(\C)C(=O)O
inactive: Potency [1] | Potency [2] | Potency [3] | Potency [4] | Potency [5] | Potency [6] | Potency [7] | Potency [8] | Potency [9] | Potency [10] | Potency [11] | Potency [12] | max response [13] -4.19% | outcome [14]

CC(C)(C(=O)NCC(F)(F)C(F)(F)F)C(=O)NC1C(=O)Nc2ccccc2-c2ccccc21 (stereo not drawn)
inactive: Potency [1] | Potency [2] | Potency [3] | Potency [4] | Potency [5] | Potency [6] | Potency [7] | Potency [8] | Potency [9] | Potency [11] | Potency [12]

C=C[C@@](C)(O)CC/C=C(\C)C(=O)O[C@@H]1[C@@H]2O[C@]2(C)[C@H]2[C@H](O[C@@H]3O[C@H](CO)[C@@H](O)[C@H](O)[C@H]3O)OC=C[C@@]12O
inactive: Potency [1] | Potency [2] | Potency [3] | Potency [4] | Potency [5] | Potency [6] | Potency [7] | Potency [8] | Potency [9] | Potency [11] | Potency [12]

CC(C)C[C@H](CC(=O)NO)C(=O)N[C@@H](Cc1ccc2ccccc2c1)C(=O)N[C@@H](C)C(=O)NCCN
inactive: Potency [1] | Potency [2] | Potency [3] | Potency [4] | Potency [5] | Potency [6] | Potency [7] | Potency [8] | Potency [9] | Potency [11] | Potency [12]

NC(=O)[C@H](O[C@@H]1O[C@H](CO)[C@@H](O)[C@H](O)[C@H]1O)c1ccccc1
inactive: Potency [1] | Potency [2] | Potency [3] | Potency [4] | Potency [5] | Potency [6] | Potency [7] | Potency [8] | Potency [9] | Potency [11] | Potency [12]

O=S(=O)(c1ccc(S(=O)(=O)n2cnc3ccccc32)cc1)N1CCCCCC1
inactive: Potency [1] | Potency [2] | Potency [3] | Potency [4] | Potency [5] | Potency [6] | Potency [7] | Potency [8] | Potency [9] | Potency [11] | Potency [12]

O=C1OCC(c2ccccc2)=C1Cc1ccccc1
inactive: Potency [1] | Potency [2] | Potency [3] | Potency [4] | Potency [5] | Potency [6] | Potency [7] | Potency [8] | Potency [9] | Potency [11] | Potency [12]

C/C(=C/CO)CC[C@@H]1[C@@](C)(O)CCC2C(C)(C)CCC[C@]21C (stereo partly drawn)
inactive: Potency [1] | Potency [2] | Potency [3] | Potency [4] | Potency [5] | Potency [6] | Potency [7] | Potency [8] | Potency [9] | Potency [11] | Potency [12]

COc1ccc([C@@H]2OC[C@H]3[C@@H]2CO[C@@H]3c2ccc(OC3OC(CO)C(O)C(O)C3O)c(OC)c2)cc1OC (stereo partly drawn)
inactive: Potency [1] | Potency [2] | Potency [3] | Potency [4] | Potency [5] | Potency [6] | Potency [7] | Potency [8] | Potency [9] | Potency [11] | Potency [12]

c1ccc(N2CCN(CCc3nn[nH]n3)CC2)cc1
inactive: Potency [1] | Potency [2] | Potency [3] | Potency [4] | Potency [5] | Potency [6] | Potency [7] | Potency [8] | Potency [9] | Potency [11] | Potency [12]

CS(=O)(=O)c1ccc([C@H](CC2CCCC2)C(=O)Nc2nccs2)cc1
inactive: Potency [1] | Potency [2] | Potency [3] | Potency [4] | Potency [5] | Potency [6] | Potency [7] | Potency [8] | Potency [9] | Potency [11] | Potency [12]

CC1CC(O)/C=C/C(O)C(O)CC(=O)Cc2c(Cl)c(O)cc(O)c2C(=O)O1 (stereo not drawn)
inactive: Potency [1] | Potency [2] | Potency [3] | Potency [4] | Potency [5] | Potency [6] | Potency [7] | Potency [8] | Potency [9] | Potency [11] | Potency [12]

CC1(C)C=CN2C(=O)C3=CCCN3C(=O)[C@@H]2C[C@@]12Nc1ccccc1C2=O
inactive: Potency [1] | Potency [2] | Potency [3] | Potency [4] | Potency [5] | Potency [6] | Potency [7] | Potency [8] | Potency [9] | Potency [11] | Potency [12]
